# Where “and” joins values, the source holds several entries; their conditions need not be identical. Identical values can stand only once. Records with an inconclusive call do not appear. Calls of active or inactive are those of the source. The calls were made as follows, unless noted: active = hit-call score of the fitted dose curve at least 0.9, where 1 is the maximum; inactive = score below 0.9.
# What was measured:
# [1] = tested on: SRY-box transcription factor 17 (SOX17) Protein Expression, Deisenroth Lab, SOX17 (gene 64321); test: CCTE_Deisenroth_DEVTOX-GLR_legacy_Sox17: (Legacy) CCTE's DevTox GLR-Endo Assay Evaluation of SRY-box transcription factor 17 (SOX17) Protein Expression, Deisenroth Lab (AID 2284341); settings: actives raise or lower the signal
# Procedure, shortened: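 Endoderm-differentiation readout in RUES2-GLR human pluripotent cells at 48 h, concentrations spanning 1 nM - 200 uM. Sox17-positive cells divided by total cell count; gain or loss relative to DMSO solvent control, n=4 experimental replicates.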
# [2] = tested on: SRY-box transcription factor 2 (SOX2) Protein Expression, Deisenroth Lab, SOX2 (gene 6657); test: CCTE_Deisenroth_DEVTOX-GLR_legacy_Sox2: (Legacy) CCTE's DevTox GLR-Endo Assay Evaluation of SRY-box transcription factor 2 (SOX2) Protein Expression, Deisenroth Lab (AID 2284346)
# Procedure, shortened: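 Read-out: fraction of Sox2+ cells by high-content fluorescence imaging of fixed RUES2-GLR cells after 48 h differentiation with two 24 h-spaced exposures. Positivity cutoff 5x BMAD above endoderm control median; 0.2% DMSO median subtracted.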
# [3] = tested on: SRY-box transcription factor 17 (SOX17) Protein Expression, Deisenroth Lab, SOX17 (gene 64321); test: CCTE_Deisenroth_DEVTOX-GLR_Endo_SOX17: CCTE's DevTox GLR-Endo Assay Evaluation of SRY-box transcription factor 17 (SOX17) Protein Expression, Deisenroth Lab (AID 2284413)
# Procedure, shortened: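 Human RUES2-GLR cells carrying an inducible fluorescent reporter are differentiated in defined media for 48 h and dosed twice, 24 h apart. After fixation and nuclear staining, imaging yields SOX17+ cell percentage relative to 0.2% DMSO-treated differentiated cells.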
# [4] = tested on: Brachyury (BRA) Protein Expression, TBXT (gene 6862); test: CCTE_Deisenroth_DEVTOX-GLR_Endo_BRA: CCTE's DevTox GLR-Endo Assay Evaluation of Brachyury (BRA) Protein Expression, Deisenroth Lab (AID 2284417)
# Procedure, shortened: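 Read-out: BRA+ cell count divided by total cell count by high-content imaging (5 fields per well), expressed relative to 0.2% DMSO solvent control. RUES2-GLR cells dosed twice over a 48 h differentiation; concentrations 1 nM - 200 uM.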
# [5] = CCTE_Deisenroth_DEVTOX-GLR_Endo_CellCount: Viability Assessment in CCTE's DevTox GLR-Endo Assay, Deisenroth Lab (AID 2284420)
# Procedure, shortened: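 Nuclei counted by fluorescence microscopy as a surrogate for cell number, expressed as percent change relative to 0.2% DMSO control. Human RUES2-GLR cells, 48 h differentiation, dosed twice; 1 nM - 200 uM series.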
# [6] = tested on: SRY-box transcription factor 2 (SOX2) Protein Expression, Deisenroth Lab, SOX2 (gene 6657); test: CCTE_Deisenroth_DEVTOX-GLR_Pluri_SOX2: CCTE's DevTox GLR-Pluri Assay Evaluation of SRY-box transcription factor 2 (SOX2) Protein Expression, Deisenroth Lab (AID 2284428)
# Procedure, shortened: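 RUES2-GLR (human pluripotent), 48 h post-dosing, 2 exposures q24h, 1 nM–200 uM 10-pt. Fixed, nuclear dye, high-content imaging 5 fields/well. Endpoint: % SOX2+ cells (SOX2+/total count) vs 0.2% DMSO; n≥4.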
# [7] = tested on: Brachyury (BRA) Protein Expression, Deisenroth Lab, TBXT (gene 6862); test: CCTE_Deisenroth_DEVTOX-GLR_Pluri_BRA: CCTE's DevTox GLR-Pluri Assay Evaluation of Brachyury (BRA) Protein Expression, Deisenroth Lab (AID 2284429; active = hit-call score of the fitted dose curve at least 0.9, where 1 is the maximum)
# Procedure, shortened: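 RUES2-GLR reporter line; 48 h mesoderm differentiation; two exposures, 24 h apart; 1 nM - 200 uM, 10 points; nuclear stain, high-content imaging, 5 fields/well; endpoint = %BRA+ cells of total count minus 0.2% DMSO; n=4.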
# [8] = CCTE_Deisenroth_DEVTOX-GLR_Pluri_CellCount: Viability Assessment in CCTE's DevTox GLR-Pluri Assay Evaluation of Total Cell Counts, Deisenroth Lab (AID 2284430)
# Procedure, shortened: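 Cytotoxicity readout: fluorescent nuclei counts by high-content imaging, expressed as percent change relative to 0.2% DMSO. Human RUES2-GLR pluripotent line differentiated 48 h, dosed twice at 24-h intervals across 1 nM - 200 uM (10 points).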
# TTR (gene 7276) = test: CCTE_GLTED_hTTR_0.125uM: CCTE's human Transthyretin (hTTR) Inhibition Assay, with 0.125uM TTR, Great Lakes Toxicology and Ecology Division (GLTED) Lab (AID 2284431);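 also: hits lower the fluorescence signal relative to DMSO baseline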
# Procedure, shortened: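 TTR 0.125uM + test chemical, 2 h; ANSA probe displacement; ex 380/em 475 fluorescence; signal loss vs DMSO control.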
# [9] = CCTE_Mundy_HCI_iCellGluta_NOG_NeuronCount: CCTE's Neurite Outgrowth Assay in iCellGluta cells for Neuron Count, Mundy Lab (AID 2284340; active = hit-call score of the fitted dose curve at least 0.9, where 1 is the maximum;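 also: cells fixed about 48 h after compound addition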)
# Procedure, shortened: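 Neuron count read by automated high-content imaging of Hoechst 33342 and betaIII-tubulin/Alexa Fluor-488 labelling in human iPSC glutamatergic neurons. Activity fitted relative to DMSO.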
# [10] = CCTE_Mundy_HCI_iCellGluta_NOG_NeuriteCount: CCTE's Neurite Outgrowth Assay in iCellGluta cells for Neurite Count, Mundy Lab (AID 2284342; active = hit-call score of the fitted dose curve at least 0.9, where 1 is the maximum;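 also: chemical exposure about 48 hours starting 2 hours after plating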)
# [11] = VALA_TUBIPS_Agonist_CellCount: Viability Assessment in the VALA Sciences human iPS-derived Endothelial Tubule Formation (TUBIPS) Agonism Assay (AID 2284338; active = hit-call score of the fitted dose curve at least 0.9, where 1 is the maximum)
# Experimental: VALA_TUBIPS_Agonist is a cell-based, multiplexed assay that uses human iPS-derived endothelial cells (iPSC). Measurements were taken 72 hours after chemical dosing in a 96-well plate.VALA_TUBIPS_Agonist_CellCount is the one of two assay components measured from the VALA_TUBIPS_Agonist assay. It is designed to make measurements of viability, a form of viability reporter, as detected with fluorescence intensity signals by HCS Fluorescent Imaging technology. Data from the assay component VALA_TUBIPS_Agonist_CellCount was analyzed at the endpoint, VALA_TUBIPS_Agonist_CellCount, in the positive analysis fitting direction relative to DMSO as the negative control and baseline of activity. Using a type of viability reporter, loss-of-signal activity can be used to understand viability. To generalize the intended target to other relatable targets, this assay endpoint is annotated to the cell cycle intended target family, where the subfamily is cell count.
# […]
# [12] = tested on: SRY-box transcription factor 17 (SOX17) Protein Expression, Deisenroth Lab, SOX17 (gene 64321); test: CCTE_Deisenroth_DEVTOX-GLR_Pluri_SOX17: CCTE's DevTox GLR-Pluri Assay Evaluation of SRY-box transcription factor 17 (SOX17) Protein Expression, Deisenroth Lab (AID 2284427; active = hit-call score of the fitted dose curve at least 0.9, where 1 is the maximum)
# Procedure, shortened: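 Readout: percent SOX17+ cells (SOX17+ count/cell count) by high-content imaging of an inducible fluorescent reporter, corrected for 0.2% DMSO solvent control. RUES2-GLR cells, 48 h differentiation, dosed twice at 24 h intervals, 1 nM - 200 uM.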
structure (smiles),measurement,setting,value
O=C1NC(=O)C(c2ccccc2)(c2ccccc2)N1,outcome,[1],inactive
same,outcome,[2],inactive
same,outcome,[3],inactive
same,AC50,[4],100 µM (active)
same,outcome,[5],inactive
same,AC50,[6],150 µM (active)
same,AC50,[7],152 µM (active)
same,AC50,[8],100 µM (active)
O=C(O)c1[nH]n(-c2ccc(S(=O)(=O)O)cc2)c(=O)c1N=Nc1ccc(S(=O)(=O)O)cc1,AC50,TTR (gene 7276),17.8 µM (active)
S=c1[nH]c2ccccc2s1,AC50,TTR (gene 7276),4.06 µM (active)
OCC(O)CO,outcome,[9],inactive
same,outcome,[10],inactive
COC(=O)[C@H]1[C@H]2C[C@@H]3c4[nH]c5cc(OC)ccc5c4CCN3C[C@H]2C[C@@H](OC(=O)c2cc(OC)c(OC)c(OC)c2)[C@@H]1OC,outcome,[11],inactive
Cc1c(C)c2c(c(C)c1O)CCC(C)(COc1ccc(CC3SC(=O)NC3=O)cc1)O2 (stereo not given),AC50,TTR (gene 7276),2.31 µM (active)
O=C1c2c(O)cccc2Cc2cccc(O)c21,AC50,TTR (gene 7276),22 µM (active)
O=C(NS(=O)(=O)/C=C/c1cccs1)c1ccc(F)cc1Br,AC50,TTR (gene 7276),7.75 µM (active)
CC(=O)CC(c1ccccc1)c1c(O)c2ccccc2oc1=O (stereo not given),outcome,[1],inactive
same,outcome,[10],inactive
same,outcome,[2],inactive
same,AC50,[3],100 µM (active)
same,AC50,[4],1.45e-06 µM (active)
same,outcome,[5],inactive
same,outcome,[12],inactive
same,outcome,[6],inactive
same,outcome,[7],inactive
same,outcome,[8],inactive
same,AC50,TTR (gene 7276),7.34 µM (active) and 4.39 µM (active)
CCCCC(CC)COP(=O)(OCC(CC)CCCC)OCC(CC)CCCC (stereo not given),AC50,[11],2.27 nM (active)
O=C1OC(c2ccc(O)cc2)(c2ccc(O)cc2)c2ccccc21,outcome,[11],inactive
same,AC50,TTR (gene 7276),0.056 µM (active)
Cc1cc(Cc2ccc(N)c(C)c2)ccc1N,AC50,TTR (gene 7276),9.71 µM (active)
Cc1ccc(-c2cc(C(F)(F)F)nn2-c2ccc(S(N)(=O)=O)cc2)cc1,outcome,[11],inactive
Nc1nc(Cl)nc2c1ncn2[C@H]1C[C@H](O)[C@@H](CO)O1,AC50,[11],230 nM (active)
O=C(O)c1cccnc1,outcome,[1],inactive
same,outcome,[2],inactive
same,outcome,[3],inactive
same,outcome,[4],inactive
same,outcome,[5],inactive
same,outcome,[12],inactive
same,outcome,[6],inactive
same,outcome,[7],inactive
same,outcome,[8],inactive
CCC(C)N(C)C(=O)c1cc2ccccc2c(-c2ccccc2Cl)n1 (stereo not given),AC50,TTR (gene 7276),27.1 µM (active)
Cc1cn([C@H]2C=C[C@@H](CO)O2)c(=O)[nH]c1=O,outcome,[1],inactive
same,outcome,[2],inactive
same,outcome,[3],inactive
same,outcome,[4],inactive
same,outcome,[5],inactive
same,outcome,[12],inactive
same,outcome,[6],inactive
same,outcome,[7],inactive
same,outcome,[8],inactive
CCCCCCCCCCCCCCOS(=O)(=O)O,AC50,TTR (gene 7276),1.9 µM (active)
O=Cc1ccccc1C=O,AC50,TTR (gene 7276),0.121 µM (active)
CCCCc1nc2cccnc2n1Cc1ccc(-c2ccccc2-c2nnn[nH]2)cc1,AC50,TTR (gene 7276),7.22 µM (active)
